Many of the other results were omitted from the sample, so hits are more common in it than they were.
KDM5B inh: inhibitors of human KDM5B histone demethylase; actives 2.6% (n = 220,000); AID 1347165; Q9UGL1; Potency, µM (highest dose often 57.7 µM), hits mostly inhibitors; KDM5B demethylase, FDH-coupled NADH fluorescence (FDH is formaldehyde dehydrogenase); active = well fitted inhibition curve with a large enough effect; also: 0% is about no effect; nearly all actives have a fitted effect of over 70% in size
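Inhibition is measured as reduced NADH fluorescence generation from FDH coupling to formaldehyde release. Truncated KDM5BΔAP at 200 nM final acts on H3K4me3 peptide (12.5 µM in substrate mix) in pH 7.5 HEPES buffer with Tween-20, 30 min, room temperature.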
Starred values were filed as active, the others as inactive; ! = a repeat was not active. Potency is read from the fitted curve at half-maximal effect.

For C=CCOc1ccc(C(=O)Nc2ccc(F)cc2)cc1 the results were KDM5B inh inactive.
Screening CC(C)(C)NC(=O)CC1(C(=O)N2CCC(c3c[nH]c4ccccc34)CC2)CCCC1 returned KDM5B inh inactive.
`CCc1noc(-c2ccn3c(CNC(=O)Cc4ccc(C)cc4)nnc3c2)n1` gave KDM5B inh 28.2µM*.
CNC(=O)N1C[C@@H](CN(C)C)[C@H](NC(=O)c2ccsc2)C1 was read as KDM5B inh inactive.
CC(Sc1n[nH]c(=O)n1CCc1ccccc1)C(=O)c1cccc(Cl)c1 (stereo unspecified) was read as KDM5B inh inactive.
N#Cc1ccc(S(=O)(=O)N2CC[C@@H]3C(=O)NCCCCCCN(Cc4ccncc4)[C@@H]3C2)cc1 was read as KDM5B inh inactive.
Screening Cc1cc(=O)oc2cc(OCC(=O)NCc3cccc(C(F)(F)F)c3)ccc12 returned KDM5B inh inactive.
`COCc1ccc2c(c1)c(OC(C)(C)C(=O)NCC(F)(F)F)nn2Cc1cccnc1` gave KDM5B inh inactive.
Screening Cc1noc([C@@H]2CN(Cc3ccncc3F)C[C@H]2CO)n1 returned KDM5B inh inactive.
`Cc1[nH]c(=O)[nH]c(=O)c1CCC(=O)Nc1nc(C2CC2)cs1` gave KDM5B inh inactive.
Screening Cc1cc(NS(=O)(=O)c2cc(-c3ccc4nnc(C)n4n3)ccc2C)c(C)cc1Br returned KDM5B inh inactive.
COc1ccc(CN2Cc3cc(NC(=O)c4ccc(Cl)cc4)ccc3OC(C)C2=O)c(OC)c1 (stereo unspecified) was read as KDM5B inh 25.1µM*.
Screening Cn1cc(CN2CCCC23CCN(c2ccc(C(F)(F)F)cn2)CC3)cc1C#N returned KDM5B inh 28.2µM*.
For O=C(CCc1nc2ccccc2s1)NCCc1noc(-c2ccncc2)n1 the results were KDM5B inh inactive.
For Cc1cccc(CN2CCCC(O)(CNCc3ncccc3C)C2=O)c1 (stereo unspecified) the results were KDM5B inh 28.2µM*.
For O=C(NCc1cccs1)c1ccc(CN2C(=O)NC3(CCOCC3)C2=O)cc1 the results were KDM5B inh inactive.
`O=C(N[C@H]1CCN2C(=O)c3cc(Br)ccc3NC(=O)[C@@H]2C1)c1ccco1` gave KDM5B inh inactive.
For O=C(O)CCc1ncc(-c2c(F)cccc2F)o1 the results were KDM5B inh inactive.
CN(CC1CCOCC1)C(=O)NCc1ccccc1 was read as KDM5B inh inactive.
`Cc1nnc(NC(=O)C2CC(c3ccccc3)=NO2)s1` (stereo unspecified) gave KDM5B inh inactive.
CCCOC(=O)c1nc2ccccc2nc1N1CCN(c2ccc(F)cc2)CC1 was read as KDM5B inh inactive.
For COCCN1C(=O)c2ccccc2C(C(=O)Nc2ccc(OC)cc2)C12CCCC2 (stereo unspecified) the results were KDM5B inh 15.8µM*.
Screening N#Cc1cccc(CN2CCC3(CC2)CN(c2ncccn2)CC3CO)c1 (stereo unspecified) returned KDM5B inh 28.2µM*.
`CSCC(=O)Nc1nn(-c2ccc(F)cc2)c2cccc(N3CCOCC3)c12` gave KDM5B inh 25.1µM*.
For COc1ccc(NC(=O)c2cnc3n[nH]c(-c4ccc(OC)cc4C)c3n2)cc1 the results were KDM5B inh inactive.
O=C(NCCOc1ccccc1)c1nc2c(o1)CCN(Cc1ccc3[nH]ccc3c1)CC2 was read as KDM5B inh 39.8µM*.
For O=C(c1ccncc1)N1CC(Oc2ccc(-c3noc(-c4ccccc4)n3)cc2)C1 the results were KDM5B inh inactive.
For CCC(=O)Nc1ccccc1C(=O)OC/C(=N\O)c1ccc(OC)cc1 the results were KDM5B inh inactive.
For O=[S+]([O-])(c1cccc(C(F)(F)F)c1)N1CCN(c2nc3ncccc3o2)CC1 the results were KDM5B inh inactive.
For COCCn1c(SCC(=O)c2ccc3c(c2)OCCO3)nnc1-c1ccc(Cl)cc1 the results were KDM5B inh inactive.
Screening COC(=O)C(C)N1C(=O)S/C(=C/c2ccccc2)C1=O (stereo unspecified) returned KDM5B inh inactive.
Screening COc1ccc2[nH]c3c(c2c1)CCNC31CCN(C(=O)c2nccc3ccccc23)CC1 returned KDM5B inh inactive.
Screening C=CCn1c(SCC(=O)OCc2ccccc2)nc2c1c(=O)[nH]c(=O)n2C returned KDM5B inh inactive.
For C[S+](=O)([O-])NC1CCN(c2nc3ncccc3o2)CC1 the results were KDM5B inh 35.5µM*!.
Screening O=C1C[C@@H]2CCN(C(=O)c3ccccc3)C[C@@H]2CCN1Cc1cccnc1 returned KDM5B inh inactive.
`COc1cc(Nc2nc3ccccc3nc2C(=O)OCC(C)C)cc(OC)c1` gave KDM5B inh inactive.
`CC(=O)N1CCC2(C1)N=C(c1ccncc1)C(=O)N2` (stereo unspecified) gave KDM5B inh inactive.
COc1ccc(NC(=O)C2CCN(C(=O)c3ncn4c3COC(c3ccccc3)C4)CC2)cc1Cl (stereo unspecified) was read as KDM5B inh inactive.
For NC(=O)Cc1c[nH]c2ncc(-c3cccc(N4CCOCC4)c3)cc12 the results were KDM5B inh inactive.
Cc1cnc2c(Cl)c(C(=O)N[C@@H]3COCC[C@@H]3OCC3CC3)nn2c1 was read as KDM5B inh inactive.
Screening CCN(C(=O)C(C)S(=O)(=O)Cc1ccc(Cl)cc1Cl)c1ccccc1 (stereo unspecified) returned KDM5B inh inactive.
Screening Cn1c(=O)c2c(-c3ccccc3Br)[nH]cc2n(C)c1=O returned KDM5B inh inactive.
For COc1cccc(C(=O)N[C@@H]2CN(S(C)(=O)=O)C[C@H]2CN(C)C)c1 the results were KDM5B inh inactive.
For O=C(c1ccccc1)N1CCC2(CC1)NCc1ccccc1NC2=O the results were KDM5B inh 89.1µM*.
CC(C)(C)c1ccc(-c2cc(C[C@H]3CNCC[C@H]3CC(=O)N3CCOCC3)no2)cc1 was read as KDM5B inh inactive.
Screening COCCOC(=O)N1CCC(Oc2cnc3c(ccn3-c3cncnc3)c2)CC1 returned KDM5B inh inactive.
O=C(CN1CCN(CCc2ccccc2)CC1)Nc1ccc2c(c1)CCC2 was read as KDM5B inh inactive.
For c1ccc(-c2nn3c(-c4ccc5ccccc5n4)nnc3s2)cc1 the results were KDM5B inh inactive.
`O=c1c2ccccc2nc(SCc2nnc(-c3ccccc3)o2)n1CCCO` gave KDM5B inh inactive.
`Cn1ccn2ncc(C(=O)N3CCC(N4CCCC(C(=O)N5CCCC5)C4)CC3)c12` (stereo unspecified) gave KDM5B inh inactive.
For Cc1nc(CN2C[C@H](C(=O)N3CCN(c4ccccn4)CC3)C[C@@H]2c2ccc(F)cc2)cs1 the results were KDM5B inh 28.2µM*.
`C#CCN(C)C[C@@H]1C=C(C)[C@H](Cc2nnc(-c3ccccc3F)o2)C[C@H]1C(C)C` gave KDM5B inh 35.5µM*.
`Cc1ccc(S(=O)(=O)N2CCCC2C(=O)n2nc(C)c(Sc3ccccc3)c2C)cc1` (stereo unspecified) gave KDM5B inh inactive.
NC(=NCc1ccccc1)NCCN1CCN(Cc2ccccc2)CC1 was read as KDM5B inh inactive.
CCOC(=O)N1CCC(N[C@@H]2CC[C@@H]2NC(=O)c2cnc3cccnn23)CC1 was read as KDM5B inh 31.6µM*.
Screening O=C(O)c1ccc(CNC(=O)c2ccccc2C(F)(F)F)cc1 returned KDM5B inh inactive.
For COc1ccc2[nH]c3c(c2c1)CCN(C)C31CCNCC1 the results were KDM5B inh inactive.
`c1ccc(-c2noc(-c3cncnc3Nc3ccc4c(c3)OCCO4)n2)cc1` gave KDM5B inh inactive.
Cc1ccc(OCC(=O)OCC(=O)c2ccc3c(c2)OCCO3)cc1 was read as KDM5B inh inactive.

High-throughput results: PubChem BioAssay, National Center for Advancing Translational Sciences (NCATS)
